PubChem BioAssay AID492998 (Southern Research Specialized Biocontainment Screening …, 2010)
Screen size: about 2,300 compounds; about 550 (24%) were called active. Not all results are given here. Results with a measured potency or affinity are listed apart. A number with no mark means an inactive call. How the calls were made is not given here.

Assay: Vero E6 cell cytotoxicity, dose response, cytotoxicity control for non-replicating M. tuberculosis project, secondary assay (AID 492998);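 further: 100% = vehicle-treated cells and 0% = background wells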
Conditions: series mostly up to 20 µM; viability: at the top concentration

SMILES	viability
CCOc1ccccc1NC(=O)COn1nnc2ccc(Cl)cc21	99.8%
COc1ccc(CN=C(C#N)C2=C(O)c3ccccc3C2=O)cc1	91.6%
COc1cccc(NC(=O)c2ccc(C(=O)c3ccccc3)o2)c1	95.3%
COc1cccc(NC(=O)c2cnc(SC)nc2)c1	108%
C(#CCN1CCOCC1)COCc1ccccc1	110%
O=c1cc(C(F)(F)F)[nH]c2c(C(F)(F)F)cccc12	96.8%
O=C(Nc1ncc2c(n1)-c1ccccc1OC2)c1ccc(F)cc1	98.9%
O=C(Nc1nnc(C2=COCCO2)o1)c1ccc(F)cc1	83.1%
CCOC(=O)CNCCC(=O)c1ccc(Br)cc1	92.9%
COc1ccc(S(=O)(=O)NCc2ccc3c(c2)cc(C)n3C)cc1	103%
COC(=O)COc1ccc(-c2nn(C)c(=O)c3ccccc23)cc1	90.4%
NC(N)=Nc1nc(-c2ccccc2)c2ccccc2n1	97%
COC(=O)[C@H](CC(C)C)NC(=O)NCCC1=CCCCC1	87.6%
O=C(NCc1cccs1)c1cc(-c2ccc(O)cc2)on1	89.1%
CC1CCN(CCOCCSc2ccc(Cl)cc2)CC1	88.8%
O=C(CCSc1ccccn1)c1ccccc1	87.2%
CCOc1ccc(-c2ccc(SCC)nn2)cc1	93.3%
Nc1c(C(=O)NC2CCCCC2)nsc1C(=O)OCC(=O)NC1CCCCC1	97%
CCC(C)c1ccc(OCCn2ccnc2)cc1 (configuration not stated)	83.8%
O=C(N/N=C/C(Br)=C/c1ccccc1)c1cnccn1	88.9%
O=C(N/N=C/C(Br)=C/c1ccccc1)c1ccncc1	105%

SMILES	viability
O=C(Cc1ccccc1)Nc1ccc(C(=O)NCC2COc3ccccc3O2)cc1 (configuration not stated)	94.7%
O=C(NCc1ccc(Cl)cc1)c1n[nH]c([N+](=O)[O-])c1Cl	105%
CCOc1ccc(NC(=O)COc2ccc3c(c2)OCO3)cc1	100%
Cc1cccc(OCCCCc2c(C)n[nH]c2C)c1	86.5%
Cc1ccc(C(=O)NCCOc2cccc(C)c2)cc1	101%
CC(C)(C)c1ccccc1OCCOCCN1CCCCCC1	75.2%
Cc1cc(OCc2cc(C(=O)N(C)CCc3cnn(C)c3)no2)cc(C)c1Cl	77.5%
COc1cccc(COC(=O)c2sc3nc4n(c(=O)c3c2C)CCC4)c1OC	99.9%
CCOc1ccc(OCCSc2ccc(S(=O)(=O)N3CCN(C)CC3)cn2)cc1	91.8%
O=C(CCN1CCOCC1)c1ccc(Br)cc1	82.3%
Cc1cc(C(=O)N/N=C/C=C/c2ccccc2)c(C)o1	81%
Nc1ccc2c(c1)oc1ccccc12	98.2%
CCCc1nnc(-c2ccc(OC)cc2)o1	97%
Cc1ccc(SCCC(=O)OCC(=O)NCC2CCCCC2)cc1	101%
NC(=O)CN1CCN(C2CC(=O)N(CCc3ccccc3)C2=O)CC1 (configuration not stated)	107%
NNC(=O)COc1cccc(Oc2ccccc2)c1	107%
CCOC(=O)COc1ccc2c3c(c(=O)oc2c1C)CCC3	92.1%
O=Cc1coc2ccc3ccccc3c2c1=O	95.9%
O=C(OCc1ccc([N+](=O)[O-])cc1)c1ccc2ccccc2n1	96.5%
Cc1cc(C=C2C(=O)N(C)C(=S)N(C)C2=O)c(C)n1-c1cccnc1	113%
Cc1ccc2nc(C)c3c(c2c1)SCC3	103%

SMILES	viability
CCCCCCn1c(=O)c(C(=O)Nc2nnc(C)s2)c(O)c2ccccc21	83.8%
CCCCn1c(=O)c(C(=O)Nc2nnc(C(C)C)s2)c(O)c2ccccc21	91.5%
CCOC(=O)Cc1csc(NC(=O)COc2ccc3c(c2)CCC3)n1	103%
O=C(NC(=S)N1CCN(C/C=C/c2ccccc2)CC1)c1ccco1	113%
Brc1ccc(-c2ccc(CNCc3ccccn3)o2)cc1	91.8%
Cc1ccccc1OCCCCc1c(C)n[nH]c1C	81.3%
O=C(COC(=O)CC12CC3CC(CC(C3)C1)C2)Nc1cccnc1Cl	83.2%
NC(=O)COc1ccc2cc(-c3ccc(F)cc3)c(=O)oc2c1	86.5%
O=C(CCN1CCOCC1)c1ccc(Cl)cc1	82.1%
COc1cc(NC(=O)N2CCOCC2)cc(OC)c1	106%
COc1ccc2cc(C(=O)C3CCCN(Cc4ccccn4)C3)ccc2c1 (configuration not stated)	88.9%
COc1ccc(C(=O)Oc2cccc3cccnc23)cc1S(=O)(=O)N1CCOCC1	91%
Oc1ccc(F)c2cccnc12	98%
COc1ccc(/C=N/NC(=O)c2ccncc2)cc1CN1CCOCC1	106%
O=C(COc1c(Br)cc(Br)c2cccnc12)N1CCCCC1	93.4%
CCOC(=O)C1(CCc2ccccc2)CCN(Cc2ccccn2)CC1	96.7%
Cc1ccc(NC(=O)CO/N=C/c2ccccc2C)c(C)c1	100%
COC(=O)CCSCc1cn2cc(Cl)ccc2n1	109%
COc1ccc(-c2nc3ccc(C)cc3c(=O)o2)cc1OC	109%
CCOC(=O)Cn1c(-c2ccccc2)ccc(C#N)c1=O	97.8%
